Test results taken from PubChem BioAssay (NCI).
About 83,000 compounds went through this panel and 20% of them were active in at least one assay; those are over-represented in the sample as a whole.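 Interpretation: 100, growth as untreated; towards 0, rising growth inhibition; 0, no net growth; 0 to -100, cell death. Compounds scoring below 10 were considered active.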 Values without a mark were called inactive. The source made the active and inactive calls.

Key:
Assay in all cases: NCI-60 one-dose screen, 48 h (100 = growth as untreated, 0 = no growth, -100 = all killed)
Details in all cases: 10 µM unless noted
DU-145 prostate = test system: DU-145 prostate
K-562 leukemia = test system: K-562 leukemia
MALME-3M melanoma = test system: MALME-3M melanoma
MDA-MB-231 breast = test system: MDA-MB-231 breast
SF-268 CNS = test system: SF-268 CNS
SF-295 CNS = test system: SF-295 CNS
SF-539 CNS = test system: SF-539 CNS
UACC-257 melanoma = test system: UACC-257 melanoma
M14 melanoma = test system: M14 melanoma

| SMILES | growth (DU-145 prostate) | growth (K-562 leukemia) | growth (MALME-3M melanoma) | growth (MDA-MB-231 breast) | growth (SF-268 CNS) | growth (SF-295 CNS) | growth (SF-539 CNS) | growth (UACC-257 melanoma) | growth (M14 melanoma) |
| --- | --- | --- | --- | --- | --- | --- | --- | --- | --- |
| CC(=O)O[C@H]1CC[C@@]2(C)[C@@H](CC[C@@H]3[C@@H]2CC[C@@]2(C)[C@H]3CC[C@]2(O)C(C)=O)C1 | 115% | 100% | 99.5% | 100% | 106% | 94.4% | 100% | 109% | 99.3% |
| O=C(Nc1cccc(Cl)c1)Oc1c(Br)c(Br)c(Br)c(Br)c1Br | 105% | 78.5% | 90.7% | 103% | 91.4% | 79.2% | 98.1% | 69.4% | 90.9% |
| O=[N+]([O-])c1cccc(-c2nc(-c3ccc(Cl)cc3Cl)cn2-c2ccccc2)c1 | -80.1% (active) | 43.5% | 128% | -14.6% (active) | 0.437% (active) | -74.3% (active) | 23.6% | -63.6% (active) | -71.6% (active) |
| COc1ccc(NC(=O)c2sc3nc(C)c(C(=O)CCc4cccc(OC)c4)cc3c2N)cc1 | 71.7% | 20% | 62.5% | 85.8% | 80.2% | 15.7% | 72% | 89% | 70.1% |
| CCCCCCCCCCCCCCCCCCOc1ccccc1N | 62% | 86.6% | 102% | 24.7% | 56.6% | 54.3% | 20.5% | 55.4% | 72.9% |
| Clc1nc(Cl)c2ncn(CCOCCn3cnc4c(Cl)nc(Cl)nc43)c2n1 | -99.1% (active) | -62.9% (active) | -73.2% (active) | -89.9% (active) | -83.3% (active) | -91.9% (active) | -89.9% (active) | -89.7% (active) | -84.9% (active) |
| COc1ccc(Cc2nc3cc(OC)c(OC)cc3c(=O)[nH]2)cc1 | 39.5% | 115% | 273% | 73.3% | 30.5% | 65.3% | 100% | 4.95% (active) | 48.8% |
| COc1ccc(C(=O)c2cc3c(N)c(C(=O)Nc4ccc(Br)cc4)sc3nc2C)cc1 | 79.5% | 71.5% | 54.3% | 66% | 50.2% | 86.6% | 66.2% | 79.8% | 74.1% |
| Fc1ccccc1CSc1ncnc2nc[nH]c12 | 120% | 99.6% | 129% | 106% | 109% | 107% | 89.6% | 61.3% | 108% |
| O=C(CN1CCOCC1)Nc1ccc2ncnc(Nc3ccc(Oc4cccc(F)c4)c(Cl)c3)c2c1 | 48.3% | 56.8% | 88.3% | 74.3% | 70.9% | 84.2% | 85% | 89.1% | 74.5% |
| CN1C(=O)N(C)[C@H]2NC(NN)=N[C@H]21 | 114% | 98.9% | 94.3% | 102% | 94% | 101% | 102% | 97.1% | 100% |
| CC[C@H](C)[C@@H]1NC(=O)[C@H](Cc2ccc(O)cc2)N(C)C(=O)[C@H](Cc2ccccc2)NC(=O)CN(C)C(=O)[C@@H]2CCCN2C(=O)[C@@H](Cc2ccccc2)N(C)C(=O)[C@H](CC(C)C)NC1=O | 0.387% (active) | 6.28% (active) | -25.5% (active) | -12.6% (active) | -5.16% (active) | -23.5% (active) | -24.8% (active) | -0.97% (active) | -69.4% (active) |
| NC(=O)C1(N2CCCCC2)CCN(CCCC(=O)c2ccc(F)cc2)CC1 | 5.34% (active) | 10.8% | 57.1% | 29.7% | 38.4% | 4.82% (active) | -3.17% (active) | 47.1% | 44.8% |
| N/C(=N\N=C\c1cc2ccccc2s1)N/N=C/c1cc2ccccc2s1 | 115% | 97.5% | 102% | 95.4% | 102% | 103% | 101% | 98.1% | -56.3% (active) |
| COc1ccc(C2CC(c3cccc(Nc4ccncc4)c3)=NN2c2ccccc2)cc1 (stereo unspecified) | 42.2% | 1.17% (active) | -70% (active) | 62.5% | 72.2% | 64% | 59.7% | -35.6% (active) | -46% (active) |
| O=C1Nc2c(ccc(Cl)c2Cl)/C1=C/c1ccc(F)cc1 | 113% | 85% | 105% | 83.6% | 88.8% | 109% | 94.8% | 97.9% | 93.9% |
| Nc1nnc2cc(Cl)ccc2n1 | 105% | 83.9% | 126% | 96.9% | 112% | 140% | 111% | 127% | 113% |
| COc1ccc(-c2nn(Cc3ccccc3)c3c2-c2oncc2CC3)cc1OC | 97.4% | 90.5% | 138% | 77.8% | 104% | 96.5% | 93.3% | 89.9% | 127% |
| COc1ccc(Cn2nc3c(c2-c2cc(OC)c(OC)c(OC)c2)-c2oncc2CC3)cc1 | 105% | 39.9% | 93.7% | 65.8% | 96.7% | 77.2% | 89.1% | 104% | 84.6% |
| CCCc1cc2c(cc1Br)OCO2 | 111% | 121% | 117% | 113% | 106% | 96.5% | 98.8% | 91.5% | 88.5% |
| CCN1C(=O)N(CC)C2C1NN=c1s/c(=C3\C(=O)Nc4ccccc43)c(=O)n12 (stereo unspecified) | 14.9% | 2.13% (active) | 19% | 25% | 67.1% | 8.72% (active) | -34.1% (active) | 80.4% | 20.1% |
| COc1ccccc1-c1c(-c2ccc(Cl)cc2)c2cc3c(cc2[nH]c1=O)OCCO3 | 83.6% | 44.3% | 87.4% | 95.5% | 68.2% | 58.5% | 88.2% | 73% | 72.5% |
| COc1cc(C2CC(c3cccc(Nc4ccncc4)c3)=NN2c2cc(Cl)cc(Cl)c2)cc(OC)c1OC (stereo unspecified) | -18.1% (active) | -1.05% (active) | -77.9% (active) | 19.8% | 42.4% | 1.81% (active) | 70% | 1.77% (active) | 96.2% |
| Fc1ccc(C2CC(c3cccc(Nc4ccncc4)c3)=NN2c2ccccc2)cc1 (stereo unspecified) | 44.1% | 0.671% (active) | -5.72% (active) | 64.3% | 73.1% | 73.4% | 69.7% | 37.8% | 98.8% |
| CC(=O)OCC(=O)[C@@]1(O)CC[C@H]2[C@@H]3CC(=C(Br)Br)C4=CC(=O)CC[C@]4(C)[C@H]3C(=O)C[C@@]21C | 107% | 102% | 98.3% | 86% | 89.8% | 76.7% | 98.4% | 67.6% | 82.3% |
| CC1CCN(C(=O)OCc2nc3nc(Cl)nc(N4CCOCC4)c3[nH]2)CC1 | -76.7% (active) | -16.7% (active) | -78.9% (active) | -60.1% (active) | -81.6% (active) | 88.3% | -47.1% (active) | -89.7% (active) | -50.9% (active) |
| CN(C)Cc1c(-c2ccccc2)[nH]c2ccccc12 | 113% | 107% | 128% | 102% | 92.1% | 92.7% | 106% | 99.3% | 82.6% |
| COc1cc(-c2nc3occn3c2-c2ccnc(NCCNS(=O)(=O)c3ccc(Cl)cc3)n2)ccc1F | 89.8% | 58.9% | 80.1% | 78.3% | 68.4% | 88.6% | 85.4% | 90.2% | 86% |
| Clc1ccc(C2CC(c3cccc(Nc4ccncc4)c3)=NN2c2cc(Cl)cc(Cl)c2)cc1 (stereo unspecified) | 48% | 1.88% (active) | 62.8% | 71.5% | 83.8% | 70.5% | 81.9% | 88.8% | -63.9% (active) |
